This note sets out measurements from PubChem BioAssay AID624202 (National Center for Advancing Translational Sciences (NCATS), 2012).

About 4,000 (1.1%) of roughly 380,000 compounds were called active. Entries that show only a call come without a potency. Not shown: some 3% with an inconclusive outcome. The sample holds actives, similar compounds and a random draw of the others, so the mix is not that of the screen. Calls come from the whole dose curve; as a rule, active = well fitted activation curve with a large enough effect; inconclusive = small, poorly fitted or top-dose-only effect; inactive = no such curve, though single readings can be large or run the other way.
Potency is the fitted concentration of half-maximal effect.

This test can be described thus: qHTS Assay to Identify Small Molecule Activators of BRCA1 Expression. Note: nearly all actives have a fitted effect of over 80% in size. To be noted: MCF7-BRCA1-FFLuc reporter, luminescence, 48 h; series mostly up to 46.1 µM. From the text:
Functionally, BRCA1 has been implicated in a wide array of cellular activities, including DNA damage repair, cell-cycle checkpoint control, growth inhibition, apoptosis, transcriptional regulation, chromatin remodeling, protein ubiquitylation, and mammary stem cell self-renewal and differentiation. Reduction in BRCA1 levels is associated with an increase in tumor growth and resistance to anti-estrogenic agents, such as tamoxifen, while an increase in BRCA1 expression leads to cell growth arrest and apoptosis. […] The frequent loss of BRCA1 expression in invasive breast cancers in the absence of somatic mutation has been attributed to numerous mechanisms, including hypermethylation of the BRCA1 promoter, exaggerated ubiquitylation of BRCA1 protein, and improper intracellular localization. […] Basal-like breast cancers (BLBCs) are associated with an aggressive clinical course, resistance to chemotherapy, and typically lack expression of estrogen receptor (ER), progesterone receptor (PR), and epidermal growth factor receptor 2 (HER2). BLBCs account for 10-17% of all breast cancers, have few therapeutic options, and are considered the biggest unmet need in the treatment of breast cancer. Conversely, tumors which maintain expression of functional BRCA1 are almost uniformly luminal type cancers, and are accordingly associated with more indolent clinical courses, responsiveness to endocrine therapies, and improved survival.
As such, it is possible that an increase in BRCA1 expression would enable cellular differentiation and restore tumor suppressor function, resulting in delayed tumor growth and less aggressive, more treatable breast cancers. The long term goal of this proposal is to develop a novel prevention or therapeutic agent for breast cancer patients. To accomplish this goal, the overall objective of this proposal is to access the resources provided by the NIH Molecular Libraries Roadmap Initiative and the Molecular Libraries Probe Production Centers Network (MLPCN) to discover and develop new chemical activator probes that will increase BRCA1 expression and function.
NIH Molecular Libraries Probe Production Network [MLPCN]
NIH Chemical Genomics Center [NCGC]
PI Name: Lisa Harlan-Williams, University of Kansas Medical Center
5microl of MCF7-BRCA1-FFLuc cell suspension (400 cells/microl in phenol-red free MEM) are dispensed into Greiner white solid bottom 1536-well assay plates, yielding a final well density of 2000 cells/well. Plates are incubated for 2 hours at 37 degrees C in 5% humidified CO2 to allow cell attachment. Compounds are then transferred via Kalypsys pin tool equipped with 1536-pin array (10nl slotted pins, V&P Scientific, San Diego, CA). The plates are then incubated at 37 degrees C in 5% humidified CO2 for 48 hours. The NCGC in-house luciferase substrate reagent, Buglite, is then added (2.5microl) and plates incubated for 15 minutes, before being transferred to a ViewLux high-throughput CCD imager (PerkinElmer) wherein single end-point measurements of luminescence are acquired using a clear filter. The positive control compound, genistein, will be pinned into dedicated control columns on each plate, including a 16-point 1:3 titration in duplicate, as well as a 10microM maximum activation control, allowing for the normalization of screening activity. DMSO will be pinned into a separate column as a negative control.
All screening operations will be performed on a fully integrated robotic system (Kalypsys, San Diego, CA) containing one RX-130 and two RX-90 anthropomorphic robotic arms (Staubli, Duncan, SC). Library plates will be screened starting from the lowest and proceeding to the highest concentration. Vehicle-only plates, with DMSO being pin-transferred to columns 5-48, will be inserted uniformly at the beginning and the end of each library in order to monitor and record any shifts in the background, which can be affected by reagent dispensers or loss in enzyme activity over time. […]
As to `COc1ccc(/C=C/c2nnc(NC(=O)C(C)C)s2)cc1`, the Potency was 3.98 µM (active).

`CCC(=O)Nc1ccc(C(=O)Nc2cc(C)on2)cc1`: the Potency result was “inactive”.

In the case of `Nc1c(C(=O)Nc2ccc3c(c2)OCCO3)nnn1Cc1ccccc1`, the Potency was 4.47 µM (active).

For the compound `CN(C(=O)CSc1nc2ccccc2n1Cc1ccccc1C#N)c1ccccc1`, the Potency entry is “inactive”.

Consider `CN(CCC#N)c1ccc(C=O)cc1`, for which the Potency entry was “inactive”.

As to `O=C(NCCCn1ccnc1)c1cc2c(s1)CCCC2`, the Potency result was “inactive”.

In the case of `NS(=O)(=O)c1ccc(CCNC(=O)c2ccc(Cl)cc2[N+](=O)[O-])cc1`, the Potency result was “inactive”.

For the compound `Cc1ccc(CNS(=O)(=O)c2ccc(C(=O)N(C)C)s2)cc1`, the Potency result is “inactive”.

Take `Cc1ccccc1-c1nnn(CC(=O)c2ccc(S(=O)(=O)N3CCCC3)cc2)n1`: the Potency entry is “inactive”.

Regarding `O=C(Nc1cccc2cccnc12)C(F)(F)F`, the Potency result is “inactive”.

For the compound `COC(=O)C1C(=O)c2c([nH]c(C(=O)OCCSC)c2C)CC1C` (configuration not stated), the Potency was 28.2 µM (active).

For `CSc1ccc(CNC(=O)c2ccc(NC(=O)C3=CSCCO3)cc2)cc1`, the Potency entry is “inactive”.

Regarding `CCC(CC)NC(=O)CSc1nnc(-c2c[nH]c3ccccc23)o1`, the Potency result was “inactive”.

For `CCOc1ccc(NC(=O)Cn2c(=O)n(CCCC(=O)NCc3ccc4c(c3)OCO4)c(=O)c3ccccc32)cc1`, the Potency entry is “inactive”.

In the case of `COc1cccc(NC(=O)N(Cc2cn(C)c3ccccc23)C2CCCCCC2)c1`, the Potency entry is “inactive”.

With `CCC(C)c1ccc(NC(=S)N2CCCC2)cc1` (configuration not stated), the Potency is 12.6 µM (active).

For `O=[N+]([O-])c1ccc(NC(=S)N2CCN(c3ccccn3)CC2)cc1`, the Potency result is “inactive”.

Turning to `O=C(Nc1ccc(F)cc1F)c1cnn(-c2ccc(F)cc2)c1-n1cccc1`, the Potency entry was “inactive”.

Turning to `O=C(CCS(=O)(=O)c1ccccc1)NC1CCCC1`, the Potency is 10 µM (active).

Take `Cc1ccccc1-n1c(C)cc(/C=C2\NC(=O)NC2=O)c1C`: the Potency is 10 µM (active).

With `COc1cccc(Nc2ncccc2C(=O)O)c1`, the Potency is 11.2 µM (active).

For `CC(C)(C)c1ccc(CN2C(=O)c3ccccc3S2(=O)=O)cc1`, the Potency result is “inactive”.

On to `O=C(Nc1ccccc1)c1ccccc1OCc1ccccc1`, for which the Potency result was “inactive”.

Turning to `CC(=O)c1cc(-c2ccccc2)n(CCC(=O)NC2CCCCCC2)c1C`, the Potency entry was “inactive”.

For the compound `COc1ccc(CNc2nc(-c3ccc(Cl)cc3)nn2C(=O)c2ccccc2)cc1`, the Potency entry is “inactive”.

On to `C=C1C=C(C)n2ncc(C(=O)Nc3ccccc3O)c2N1`, for which the Potency entry was “inactive”.

Regarding `C/C(=N\NC(=O)c1cccc([N+](=O)[O-])c1)c1cccnc1`, the Potency entry is “inactive”.

Consider `COc1ccc(Cn2c(C)c(C)c(C#N)c2NC(=O)Nc2ccc(F)cc2)cc1`, for which the Potency entry was “inactive”.

For `COc1ccc(-n2c(=O)c3ccccc3n(Cc3ccccc3Cl)c2=O)cc1`, the Potency entry is “inactive”.

In the case of `CCC(C(=O)Nc1cc(OC)ccc1OC)n1c(=O)c(C(F)(F)F)nc2ccccc21` (configuration not stated), the Potency entry was “inactive”.

On to `COc1ccc(NC(=O)Cn2c(=O)cc(C)c3c(C)nn(-c4cccc(Cl)c4C)c32)cc1OC`, for which the Potency entry was “inactive”.

For the compound `Cn1cccc1C(=O)Nc1nccs1`, the Potency entry was “inactive”.
